Screening results as filed in PubChem BioAssay.
Compounds with a hit are over-represented: about 3.1% of the library has one in this group of screens.
VDR inh = blocks the human vitamin D receptor | VDR-SRC2-3 peptide fluorescence polarization, 2 h | Potency, µM, for the others: max response, negative = inhibition, most hits filed as inhibitors | 0.93% of 400,000 active | AID 504847; further: potency means the concentration at half of the fitted maximal effect; on the % scale 0 is the no-effect control and ±100 the full control effect
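Fluorescence polarization assay measuring small-molecule disruption of VDR binding to the coregulator peptide SRC2-3. Compounds were pin-transferred (23 nl) into the reagent mix and incubated 2 h at room temperature before reading.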
Vif-APOBEC3G blk = Vif-A3G binding inhibition | Q9HC16 | HeLa A3G-eYFP + Vif (tagged APOBEC3G with the HIV-1 protein that degrades it), YFP fluorescence, overnight | Potency, µM (doses to about 46.1 µM), without a hit: at the highest dose activity, negative = active, actives largely listed as inhibitors | 0.076% of 410,000 active | AID 602310; further: potency means the concentration at half of the fitted maximal effect; on the % scale 0 is the no-effect control and ±100 the full control effect; nearly all actives have a fitted effect of over 60% in size
Target sequence (Q9HC16 whole entry, looked up): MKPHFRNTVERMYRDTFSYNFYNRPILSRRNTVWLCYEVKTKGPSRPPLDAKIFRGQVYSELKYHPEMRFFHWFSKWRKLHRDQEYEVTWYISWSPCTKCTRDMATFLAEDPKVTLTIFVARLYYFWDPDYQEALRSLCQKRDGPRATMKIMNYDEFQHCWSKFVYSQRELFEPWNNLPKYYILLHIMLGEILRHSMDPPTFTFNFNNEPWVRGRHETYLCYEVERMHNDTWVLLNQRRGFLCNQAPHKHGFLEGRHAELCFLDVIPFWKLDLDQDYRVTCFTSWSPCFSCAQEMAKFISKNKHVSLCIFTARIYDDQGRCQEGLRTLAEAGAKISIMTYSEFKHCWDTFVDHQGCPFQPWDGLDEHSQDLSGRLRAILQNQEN
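Read-out is eYFP fluorescence (Ex 488/Em 500-530) from Vif-expressing HeLa A3G-eYFP cells; more signal means A3G escaped Vif-mediated degradation. Cells plated overnight, compound pinned in, incubated overnight at 37 deg C.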
PLK1 PBD block = blocks phosphopeptide binding to human PLK1 polo-box domain. P53350. Plk1 PBD binding of FITC phosphopeptide, fluorescence polarization. Potency, µM, without a hit: max response, negative = inhibition, actives largely listed as inhibitors. 2.8% of 360,000 active; further: potency means the concentration at half of the fitted maximal effect; series mostly up to about 57 µM; on the % scale 0 is the no-effect control and ±100 the full control effect; nearly all actives have a fitted effect of over 65% in size
Vif-A3F inh = Vif-A3F binding inhibition. HeLa A3F-eYFP + Vif (tagged APOBEC3F with the HIV-1 protein that degrades it), YFP fluorescence increase. Potency, µM (doses to about 46.1 µM), for the others: at the top dose activity, negative = active. 0.2% of 390,000 active; further: potency means the concentration at half of the fitted maximal effect; % of control where 0% means no effect; nearly all actives have a fitted effect of over 65% in size
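HeLa cells stably expressing Vif plus C-terminally eYFP-tagged A3F were seeded, incubated overnight at 37 deg C, dosed with compound, incubated overnight again at 37 deg C. Yellow fluorescence (Ex 488/Em 500-530) reported blocked Vif-mediated A3F-eYFP degradation.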
TSHR antagonist = blocks TSH signaling through the human TSH receptor | P16473 | TSHR-expressing cells, TSH-stimulated cAMP HTRF, 2 h; hits give low values | activity change, negative = inhibition, % at 11.5 µM | 0.2% of 330,000 active | AID 504810;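 active means activity change below a set negative limit, meaning inhibition stronger than a set level, cut at about -70% in these data; inconclusive means activity change between two set negative limits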; further: on the % scale 0 is the no-effect control and ±100 the full control effect
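Inhibition of cAMP made by TSHR-expressing cells under TSH stimulation (4nM final, EC80; 2 h, 37 deg C) is quantified with a one-step lysis HTRF kit, anti-cAMP cryptate versus cAMP-d2.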
* marks the source's active call; other numbers are inactive results; ? = inconclusive; . = no result shown. Unless noted, the call rests on the fitted dose curve; in most records, active means well fitted curve in the direction sought with a large enough effect; inconclusive means small, poorly fitted or top-dose-only effect, or another doubt; inactive means no such curve, though single readings can be large; an effect the other way counts as inactive or inconclusive.

SMILES	VDR inh	Vif-APOBEC3G blk	PLK1 PBD block	Vif-A3F inh	TSHR antagonist
CSC1=NCCN1C(=O)C(C)Oc1ccccc1 (configuration not stated)	-20%	5%	30µM*	-4%	11
Cc1noc(C)c1CSc1nnc(-c2ccccc2)n1N	?	-1%	21µM*	-7%	-4
CC(CNC(=O)c1ccc(Cn2c(=O)c3cccn3c3cccnc32)cc1)c1ccccc1 (configuration not stated)	5%	-13%	.	4%	.
COc1ccc(-c2ccccc2C2C3C=CCCC3(C)C(=O)N2Cc2ccccc2)cc1 (configuration not stated)	79µM*	-8%	.	.	.
CN(C(=O)CCN1C(=O)/C(=C/c2ccc(F)cc2)SC1=S)C1CCS(=O)(=O)C1 (configuration not stated)	.	2%	-6%	-8%	.
CCOC(=O)c1c(NC(=O)CSc2ncccn2)sc2c1CCN(Cc1ccccc1)C2	-11%	3%	24µM*	-4%	-8
Cc1cc(Br)ccc1NC(=O)COC(=O)c1ccccc1OCC(=O)N(C)C	.	3%	.	.	.
COc1ccc(Cn2c(C)nc3c(c2=O)c2nc4ccccc4nc2n3Cc2ccco2)cc1	?	-10%	7.5µM*	?	.
Cc1ccc(S(=O)(=O)N2[C@@H](c3ccc(C(C)(C)C)cc3)C(C(=O)O)=CC[C@H]2c2ccc(Cl)cc2)cc1	?	-11%	21µM*	-3%	-23
N/C(=N\OC(=O)c1ccc(Cl)cc1Cl)c1ccncc1	-10%	2%	0%	-5%	6
CCCOc1cccc(-c2cc(C(=O)NN)c3ccccc3n2)c1	-5%	-2%	7%	-2%	1
Cc1cc(C)c2nccc(/C=C/c3ccc(N(C)C)cc3)c2c1	.	10µM*	.	.	.
CCc1c(C)sc(NC(=O)c2cc(-c3ccc(OC)c(OC)c3)on2)c1C#N	-27%	3%	-13%	-11%	5
Cc1cc(NC(=O)CCCn2cnc([N+](=O)[O-])n2)no1	?	0%	12µM*	0%	-6
C=CC1=C(C)C2=Cc3c(C=C)c(C)c4[n]3[Sn+2][n]3c(c(C)c(CCC(=O)O)c3=CC3=NC(=C4)C(C)=C3CCC(=O)O)=CC1=N2	35µM*	.	.	.	.
CC(NC(=O)Cc1cc(F)cc(F)c1)C(=O)NC(C(=O)OC(C)(C)C)c1ccccc1 (configuration not stated)	-10%	.	.	.	.
CCOC(=O)CSc1cccc2cccnc12	-22%	?	13µM*	-1%	4
N#CCN1CCC(c2cc(-c3ccco3)n[nH]2)CC1	-22%	0%	30µM*	-4%	-2
COc1ccc(CCNC(=O)C2CCN(S(=O)(=O)c3cccc4cccnc34)CC2)cc1OC	-9%	1%	27µM*	0%	8
COc1ccc(N2C(=O)c3ccc(C(=O)OC(C)C)cc3C2=O)cc1	-20%	6%	2.7µM*	-5%	1
O=C(c1ccc(F)cc1)C(CN1CCOCC1)c1ccccc1 (configuration not stated)	50µM*	-28%	-14%	8%	-10
O=C1ON=C(c2ccc(Cl)c([N+](=O)[O-])c2)/C1=C/c1cccc([N+](=O)[O-])c1O	13%	0%	-4%	-3%	19
Cc1sc2nc(SCC(=O)Nc3cccc(S(N)(=O)=O)c3)[nH]c(=O)c2c1C	-25%	-4%	24µM*	-2%	-8
Cc1ccc2c(c1)NC(=O)C(CC(=O)NCCCN1CCCC1=O)O2 (configuration not stated)	?	4%	30µM*	2%	-4
Cn1c(C(=O)NC2CCCC2)cc2c(=O)n(C)c3ccccc3c21	?	0%	30µM*	-12%	7
SMILES	VDR inh	Vif-APOBEC3G blk	PLK1 PBD block	Vif-A3F inh	TSHR antagonist
CCCCCCCCCCCC1=C(O)C(=O)C=C(O)C1=O	?	-2%	30µM*	-8%	.
CN(C)CCC(=O)c1ccc(Cl)cc1	-24%	-19%	4.2µM*	-8%	-3
CCOc1ccccc1CN1CCc2nc(N3CCN(c4ccccc4F)CC3)ncc2C1	19%	4%	.	-10%	.
S=C(NCc1ccccc1)NCc1cccc(CNC(=S)NCc2ccccc2)c1	?	3%	27µM*	-2%	-2
COC(=O)c1ccc(-c2ccc(C3C4C=CCC(C)C4C(=O)N3Cc3ccccc3)c(F)c2)cc1 (configuration not stated)	-14%	1%	.	.	.
CCOc1cc(CNCCO)ccc1OCC(=O)NC(C)(C)C	17%	-1%	24µM*	5%	7
CCOc1ccc(C(=O)C(CCC(CN(C)C)C(=O)c2ccc(OCC)cc2)CN(C)C)cc1 (configuration not stated)	?	?	27µM*	1%	13
COc1ccc(-c2csc(/C(C#N)=C\c3ccc(OC)c([N+](=O)[O-])c3)n2)cc1	-2%	-5%	-5%	?	-2
COc1ccccc1Nc1c([N+](=O)[O-])cc(C)cc1[N+](=O)[O-]	-7%	2%	-11%	4%	-7
O=[N+]([O-])c1ccc(O/N=[N+](\[O-])N2CCN(c3ncccn3)CC2)c([N+](=O)[O-])c1	.	-20%	.	.	.
NS(=O)(=O)c1ccc(NC(=O)c2c(Cl)cccc2Cl)cc1	-9%	-2%	21µM*	8%	-4
CCN1CCOC(=O)C1CC(=O)Nc1cc(Cl)ccc1C (configuration not stated)	?	-9%	.	1%	.
Cc1ccc(/C=C2/CNC/C(=C\c3ccc(C)cc3)C2=O)cc1	2µM*	.	.	.	.
Cc1cc(-c2ccco2)n2c(nc3ccccc32)c1C#N	-20%	-6%	11µM*	-5%	-13
CC(=O)Nc1ccc(NC(=O)C2(C)CC2(Cl)Cl)cc1 (configuration not stated)	79µM*	-1%	21µM*	9%	12
CCN(c1ccc(OC)cc1)S(=O)(=O)c1c(C(=O)N2CCCCCC2)c(C)n(C)c1C	3%	0%	.	2%	.
COC(=O)C1(C(=O)OC)CC2=CC(CC2=O)Cc2ccccc2[C@@H]1C[N+](=O)[O-] (some centres not stated)	-11%	.	.	.	.
O=C(/C=C/c1c(F)cccc1Cl)c1ccc(O)cc1	79µM*	-23%	-10%	-25%	-4
Cc1sc(N)nc1-c1cccc([N+](=O)[O-])c1	1%	2%	.	.	.
Cc1cccc(N2C(S)=C(C#N)C(=O)NC2c2ccco2)c1 (configuration not stated)	28µM*	-2%	?	?	9
CO[C@@H](CCOCc1ccccc1)C[C@H]1O[C@H](C(=O)OC(C)C)C=C[C@@H]1C	1%	.	.	.	.
N#Cc1c(-c2ccc(C(F)(F)F)cc2)cc(-c2ccccc2)[nH]c1=S	-16%	0%	24µM*	-21%	2
O=[N+]([O-])c1ccc(C=C2c3ccccc3-c3ccccc32)cc1	.	0%	.	.	.
COc1ccc(NC(=O)Cn2c(SCc3ccc(F)cc3)nc3cccnc32)c(OC)c1	0%	3%	.	1%	.
